Laboratory results from PubChem BioAssay (Tox21).
Inconclusive results are not listed. A call without a number means that no potency is given here. Calls of active or inactive are those of the source. Calls follow the shape of the full dose curve.

Assay: p53 small molecule agonists, cell-based qHTS assay: qHTS cell viability counter screen (AID 1963581); also: nearly all actives have a fitted effect of over 45% in size
Details: p53RE-bla HCT-116 viability, ATP luminescence, 16 h; series mostly up to 66 µM
Excerpt: National Center for Advancing Translational Sciences [NCATS]
Division of Preclinical Innovation [DPI]
U.S. Environmental Protection Agency [EPA]
National Institutes of Environmental Health Sciences [NIEHS]
National Toxicology Program [NTP]
U.S. Food and Drug Administration [FDA]
p53, a tumor suppressor protein, is activated following cellular insult, including DNA damage and other cellular stresses. The activation of p53 regulates cell fate by inducing DNA repair, cell cycle arrest, apoptosis, or cellular senescence. The activation of p53, therefore, is a good indicator of DNA damage and other cellular stresses. The CellSensor p53RE-bla HCT-116 cell line (Invitrogen) contains a stably integrated beta-lactamase reporter gene under control of the p53 response elements. The activation of the reporter gene under culture conditions can be detected by fluorescence intensity. This cell line was used to screen the Tox21 compound library in a 1536-well plate format and to identify agonists that activate the p53 signaling pathway. The cytotoxicity of the Tox21 compound library against the p53 RE-bla HCT-116 cell line was tested in parallel by measuring the intra cellular ATP content in the same wells.
Tox21 Assay Protocol Summary:
The p53RE-bla cells were dispensed at 4,000 cells/5 ul/well in 1536-well black wall/clear bottom plates using a Multidrop dispenser. After the assay plates were incubated at a 37 C/5% CO2 incubator for 5 hours, 23 nL of compounds dissolved in DMSO, positive controls or DMSO only was transferred to the assay plate by a pin tool. The plates were incubated at 37 C for 16 hours. After 1 uL of LiveBLAzerTM B/G FRET substrate was added using a Flying Reagent Dispenser, the plates were incubated at room temperature for 2 hours, and fluorescence intensity was measured by an Envision plate reader. For cell viability readout that measures cytotoxicity, 4 ul/well of CellTiter-Glo reagent was added into the assay plates using a Flying Reagent Dispenser. After 30 min incubation at room temperature, the luminescence intensity in the plates was measured using a ViewLux plate reader.
Potency is read from the fitted curve at half-maximal effect.

Compound | Potency
CCOP(=S)(OCC)SCCSCC | inactive
NCCOS(=O)(=O)O | inactive
OCCSSCCO | inactive
O=P(O)(O)CCCl | inactive
OCCOCCO | inactive
O=S1OCC2C(CO1)C1(Cl)C(Cl)=C(Cl)C2(Cl)C1(Cl)Cl (stereo not given) | inactive
CCCCCCn1cc[n+](C)c1 | inactive
CCCCCON=O | inactive
O=C(Cl)OCCOCCOC(=O)Cl | inactive
CCCC(C)(COC(N)=O)COC(=O)NC(C)C (stereo not given) | inactive
Nc1cc(Cl)cc(C(=O)O)c1Cl | inactive
CC[n+]1c(-c2ccccc2)c2cc(N)ccc2c2ccc(N)cc21 | inactive
[O]=[Cr][O][Cr]=[O] | inactive
CCN(CCO)CCO | inactive
CC(C)c1ccc(OP(=O)(Oc2ccc(C(C)C)cc2)Oc2ccc(C(C)C)cc2)cc1 | inactive
Cl/C=C/CCl | inactive
c1ccc(NNc2ccccc2)cc1 | inactive
N#Cc1cc([N+](=O)[O-])ccc1N | inactive
CCCCCCCCCCn1cc[n+](C)c1 | inactive
CCNc1nc(NCC)nc(SC)n1 | inactive

Compound | Potency
CN(C)c1ccc(N=O)cc1 | inactive
OCCCl | inactive
Sc1ccccc1Cl | inactive
ClC(Cl)(Cl)Br | inactive
[Cd+2].[Cl-].[Cl-] | 36.7 µM (active)
Nn1cnnc1 | inactive
c1ccc2c(c1)oc1ccccc12 | inactive
COC(=O)C(Cl)C(=O)OC | inactive
Cc1ccc([N+](=O)[O-])cc1C | inactive
CC(C)(C)C(O)(CCc1ccc(Cl)cc1)Cn1cncn1 (stereo not given) | inactive
ClC1=C(Cl)C2(Cl)C3C(Cl)C(Cl)CC3C1(Cl)C2(Cl)Cl (stereo not given) | inactive
CNC(=O)Oc1ccccc1C1OCCO1 | inactive
C=CCN=C=S | inactive
C=CCSSCC=C | inactive
ClC1=C(Cl)C2(Cl)C3C(Cl)C=CC3C1(Cl)C2(Cl)Cl (stereo not given) | inactive
CC(C)OC(=O)Nc1ccccc1 | inactive
C=CC(Cl)CCl (stereo not given) | inactive
OCC1CO1 (stereo not given) | inactive
N#Cc1ccc(O)cc1 | inactive
CCN | inactive
